These results are taken from PubChem BioAssay (NCATS).

Where “and” joins values, the source holds several entries; their conditions need not be identical. Equal entries are not always repeated. Inconclusive results are not listed. Calls of active or inactive are those of the source. Calls follow the shape of the dose curve; as a rule, active = well fitted activation curve with a large enough effect; inconclusive = small, poorly fitted or top-dose-only effect; inactive = no such curve, though single readings can be large or run the other way. Numbered stars: 1 amine (or outer) side, 2 acyl side, 3 side chain; on linkers, the order of the positions; unused ones are H or OH. Bridge positions count the residues as written; N and C are the ends. Square brackets hold non-standard residues; d marks the D form. Peptide text beside a SMILES is read from it. ξ: configuration not given here. X2 = CC(C)=CCc1cc(C(O)C(N[*:1])C(=O)[*:2])ccc1O; ξLac(3-iPr) = CC(C)CC(O)C(=O)O; NMeV = CN[CH](C(=O)O)C(C)C; X4 = O=C(CCC[*:2])[*:1]; βAla = NCCC(=O)O
Potency is read from the fitted curve at half-maximal effect.

The target of the experiment is Cellular tumor antigen p53 (Homo sapiens) (UniProt P04637). In words: Primary qHTS for small molecule compounds that upregulate eGFP-tagged delta133p53alpha (in N-terminal) cells. (AID 2060322). Also: nearly all actives have a fitted effect of over 75% in size.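 As to activation: cells pre-induced with doxycycline then dosed without doxycycline; series mostly up to about 56 µM; 0% = DMSO vehicle and 100% = reference activator.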 To be noted: NCI-H358 eGFP-delta133p53alpha fluorescence, 24 h; activation: stronger effect = higher value. The gist of the method: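 NCI-H358 cells pre-induced 24 h with 10 ng/ml doxycycline for eGFP-delta133p53alpha, plated dox-free and exposed 24 h at 37C to titrated compounds. Fixed, Hoechst-stained; gated GFP peak intensity by laser scanning cytometry, normalized to DMSO (0%) and 57.5 uM 5-azacytidine (100%).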
Chain of Cellular tumor antigen p53 (Homo sapiens) (P04637 whole entry, looked up): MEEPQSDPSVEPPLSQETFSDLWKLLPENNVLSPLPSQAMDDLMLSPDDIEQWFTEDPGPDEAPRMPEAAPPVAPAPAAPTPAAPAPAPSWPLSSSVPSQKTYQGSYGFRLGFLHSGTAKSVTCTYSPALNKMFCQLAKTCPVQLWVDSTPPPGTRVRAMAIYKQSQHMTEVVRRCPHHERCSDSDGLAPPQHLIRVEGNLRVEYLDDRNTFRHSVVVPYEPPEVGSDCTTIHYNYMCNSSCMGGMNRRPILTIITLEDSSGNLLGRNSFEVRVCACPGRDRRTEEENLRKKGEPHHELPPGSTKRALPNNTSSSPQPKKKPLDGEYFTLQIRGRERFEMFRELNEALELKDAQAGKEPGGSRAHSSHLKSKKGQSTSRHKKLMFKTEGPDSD
In general terms: In qHTS, concentration-response curves come from the screen itself.
With `CC[C@H](C)[C@@H]1NC(=O)[C@H](Cc2ccc(OC)cc2)NC(=O)CCCSC[C@@H](C(=O)N2CCC[C@H]2C(=O)N[C@@H](CC(C)C)C(=O)NCC(N)=O)NC(=O)[C@H](CC(N)=O)NC(=O)[C@H](CCC(N)=O)NC1=O` (Y(Me)IQNCPLG-NH2; linker N-5 via X4), the activation is -10.3% (inactive). Turning to `Cc1ccc2c(Nc3ccc(Cl)cc3)nccc2c1Nc1ncccc1-c1ncnc2nc[nH]c12`, the Potency was 9.53 µM (active).

Regarding `C[C@H](N)C(=O)N[C@@H](Cc1ccc(O)cc1)C(=O)N1CCC[C@H]1C(=O)NCC(=O)N[C@@H](CCCCN)C(=O)N[C@@H](Cc1ccccc1)C(N)=O`, the activation is -5.67% (inactive). Turning to `COc1ccc(C2C(C(=O)O)C(C(=O)O)C2c2ccc(OC)cc2O[C@@H]2O[C@H](CO)[C@@H](O)[C@H](O)[C@H]2O)c(O[C@@H]2O[C@H](CO)[C@@H](O)[C@H](O)[C@H]2O)c1` (stereo not given in full), the activation is 7.63% (inactive). As for `CC(C)CC1OC(=O)C2CCCN2C(=O)CCNC(=O)C(Cc2ccccc2)NC(=O)C(C(C)C)N(C)C(=O)C(C(C)C)N(C)C1=O` (stereo not given) (cyclo([ξLac(3-iPr)][NMeV][NMeV]F[βAla]P); configuration not given here), the activation was -23.7% (inactive). With `OC[C@@]1(O)CO[C@@H](OC[C@H]2O[C@@H](OCc3ccccc3)[C@H](O)[C@@H](O)[C@@H]2O)[C@@H]1O`, the activation is -13.7% (inactive). Consider `C=C1C(=O)O[C@@H]2/C=C(\C)CC/C=C(\C(=O)O[C@@H]3O[C@H](CO)[C@@H](O)[C@H](O)[C@H]3O)CC[C@@H]12`, for which the activation was -5.36% (inactive).

On to `COc1c(N2CC3CCCNC3C2)c(F)cc2c(=O)c(C(=O)O)cn(C3CC3)c12` (stereo not given), for which the activation is 3.34% (inactive). Take `CC(C)CC[C@@H](O)[C@](C)(O)[C@H]1CC[C@@]2(O)C3=CC(=O)[C@@H]4C[C@@H](O)[C@@H](O)C[C@]4(C)[C@H]3CC[C@]12C`: the activation is -7% (inactive). Regarding `CC(=O)c1[nH]cc(CCC(=O)O)c1CC(=O)O`, the activation was -15.3% (inactive).

For the molecule `CC[C@H]1OC(=O)[C@H](C)[C@@H](O[C@H]2C[C@@](C)(OC)[C@@H](O)[C@H](C)O2)[C@H](C)[C@@H](O[C@H]2O[C@H](C)C[C@H](N(C)C)[C@H]2O)[C@](C)(O)C[C@@H](C)C(=O)[C@H](C)[C@@H](O)[C@]1(C)O`, the activation is 9.67% (inactive). As to `CC1=CC(=O)CC2C1(O)CCC(C)C21CC(c2ccoc2)OC1=O` (stereo not given), the activation is 6.87% (inactive). Still for that read-out and setting: to `O=C(OCC(O)CO[C@@H]1O[C@H](C(=O)O)[C@@H](O)[C@H](O)[C@H]1O)c1ccccc1` (stereo not given in full) belongs -13% (inactive); to `CCc1cc(CN2CC(C(=O)O)C2)sc1-c1noc(-c2ccc(Oc3ccccc3)cc2)n1`, -2.39% (inactive). On the same count and under the same terms, the same measure for `CC(C)=CCc1cc(C(O)C2NC(=O)CNC(=O)C(Cc3c[nH]c4ccccc34)NC(=O)C3CCCN3C(=O)CNC(=O)C(C(C)C)NC(=O)CNC2=O)ccc1O` (stereo not given) (cyclo(G[X2]GVGPW); configuration not given here): -8.4% (inactive). On the same count and under the same terms, to `C[C@@H]1O[C@@H](O[C@H]2[C@H](OC(=O)[C@]34CCC(C)(C)C[C@H]3C3=CCC5[C@@]6(C)C[C@H](O)[C@H](O[C@@H]7O[C@H](CO)[C@@H](O)[C@H](O)[C@H]7O)[C@@](C)(CO)C6[C@H](O)C[C@@]5(C)[C@]3(C)C[C@H]4O)OC[C@H](O)[C@@H]2O)[C@H](O)[C@H](O)[C@H]1O[C@@H]1OC[C@@H](O)[C@H](O[C@H]2OC[C@](O)(CO)[C@H]2O)[C@H]1O` (stereo not given in full) belongs 27.7% (inactive); to `COC1CC(OC2CCC3(C)C(=CCC4C3C(OC(C)=O)C(OC(=O)/C=C/c3ccccc3)C3(C)C(C(C)O)CCC43O)C2)OC(C)C1OC1CC(OC)C(OC2OC(C)C(OC3OC(CO)C(O)C(O)C3O)C(OC)C2O)C(C)O1` (stereo not given), 2.29% (inactive). Consider `C=C1C(OC(C)=O)C(=O)C2C(C)(C)C(OC(C)=O)CCC2(C)C1CC(OC(C)=O)/C(C)=C/COC(C)=O` (stereo not given), for which the activation was 17.6% (inactive). For `C[C@@H]1CCC2C(C)(C)[C@H](O)CC[C@]2(C)[C@@]12Cc1c(O)cc3c(c1O2)CN([C@@H](CCC(=O)O)C(=O)O)C3=O` (stereo not given in full), the activation was -9.16% (inactive). Regarding `CC1[C@@H](O)[C@@H](O)C2[C@]3(C)C(C[C@H]4OC(=O)[C@H](O)[C@]1(O)[C@@]24C)C(C)(O)C[C@H](O)[C@H]3O` (stereo not given in full), the activation is -16% (inactive). On to `C=C1CC[C@@H]2[C@](C)(CO)[C@H](O)CC[C@@]2(C)[C@@H]1C/C=C1/C(=O)OC[C@@H]1O`, for which the Potency is 11.7 µM (active).

For `C=CC(C)(O)C(O)CC1C(C)(O)C(O)C(O)C2C(C)(C)CCCC21C` (stereo not given), the activation was -20.6% (inactive). Consider `COC(=O)C1=C[C@@H](O)[C@@H](O)[C@H](O[C@@H]2O[C@H](CO)[C@@H](O)[C@H](O)[C@H]2OC(=O)/C=C/c2ccccc2)C1`, for which the activation was -26% (inactive).

In the case of `C[C@@H]1CC[C@]2(C(=O)O)CC[C@]3(C)C(=CCC4[C@@]5(C)C[C@@H](O)[C@@H](O)C(C)(C)C5CC[C@]43C)C2[C@]1(C)O` (stereo not given in full), the activation is -5.36% (inactive).

For `CNc1cccc(CCOc2ccc3c(c2)CN(CC(F)(F)F)C(=O)[C@H](CC(=O)O)C3)n1`, the activation was 2.86% (inactive).

For the molecule `C=CCC/C=C/C#CCCCCCCCC[C@H]1C(=O)O[C@H](C)[C@@H]1O`, the activation is 8.4% (inactive).

Regarding `CCc1nn(CCO)c(CC)c1Oc1cc(C#N)cc(C#N)c1`, the activation was 11.9% (inactive). As to `CN1CCN(S(=O)(=O)c2ccc(-c3cnc(N)c(C(=O)Nc4cccnc4)n3)cc2)CC1`, the activation was -18.8% (inactive). Same read-out and setting: the same measure for `C=C[C@]1(C)C[C@H](O)[C@@H]2[C@H](OC(=O)[C@@H]2C)C1/C(C)=C/O[C@@H]1O[C@H](CO)[C@@H](O)[C@H](O)[C@H]1O` (stereo not given in full): -27.7% (inactive); for `COc1ccc2nccc(C(=O)CC[C@@H]3CCN(CC#Cc4cc(F)cc(F)c4F)C[C@@H]3C(=O)O)c2c1`: 7.64% (inactive); for `Cc1cc2nc(NCCCO)n(CC(=O)c3cc(C(C)(C)C)c(O)c(C(C)(C)C)c3)c2cc1C`: 5% (inactive). `COC(=O)c1ccc(N2CCN(C)CC2)c(NC(=O)c2cccc(OC)c2)c1`: the activation was 9% (inactive). On to `CO[C@@H]1CC[C@H](OC[C@]2(COC(=O)c3ccc(C)[nH]3)[C@H](OC(C)=O)CC[C@@]3(C)[C@@H]4CC=C(C)[C@@H](C5=C(O)C(=O)OC5O)[C@]4(C)CC[C@@H]32)O[C@H]1C` (stereo not given in full), for which the activation is 0% (inactive). Still for that read-out and setting: the same measure for `CCOc1ccc(-c2ccc(Cn3c(CC(C)(C)C(=O)O)c(SC(C)(C)C)c4cc(OCc5ccc(C)cn5)ccc43)cc2)cn1`: -1% (inactive) and 3% (inactive); for `C[C@@H]1O[C@@H](O[C@H]2[C@H](O)[C@@H](O[C@@H]3O[C@H](CO)[C@H](O)[C@H](O)[C@H]3O)[C@H](O[C@H]3CC[C@@]4(C)C(CC[C@]5(C)C4CC=C4[C@@H]6CC(C)(C)CC[C@]6(C(=O)O[C@@H]6O[C@H](CO)[C@@H](O)[C@H](O)[C@H]6O)CC[C@]45C)C3(C)C)O[C@@H]2C(=O)O)[C@H](O)[C@H](O)[C@H]1O` (stereo not given in full): 5.34% (inactive); for `CC(=O)O[C@H]1CC(C)(C)CC2[C@]13CO[C@@]21CCC2[C@@]4(C)CC[C@H](O[C@@H]5OC[C@H](O[C@@H]6O[C@H](CO)[C@@H](O)[C@H](O)[C@H]6O[C@@H]6OC[C@@H](O)[C@H](O)[C@H]6O)[C@H](O)[C@H]5O[C@@H]5O[C@H](CO)[C@@H](O)[C@H](O)[C@H]5O)[C@@](C)(CO)C4CC[C@@]2(C)[C@]1(C)C[C@H]3O` (stereo not given in full): -17.9% (inactive). For `CCC(C)C(=O)OC1CC(O)C23C4OCC5(C(O)CC2C1(C)C(O)O4)C3C(=O)C(O)C1(C)C(O)(c2ccoc2)CC2OC251` (stereo not given), the activation is 5.34% (inactive). The same measure, in the same setting: to `C/C=C(/C=C(C)/C=C/C=C/C=C(\C)C(=O)C12OC1C(O)(CCO)NC2=O)C(=O)OC` (stereo not given) belongs -13.7% (inactive). Turning to `CC(=O)OC1C(O)C(C)=C(CCC(C)CC(=O)O)C2(C)CCCC(C)(C)C12` (stereo not given), the activation was 3.82% (inactive). On to `COc1cc2ncnc(Nc3cccc(I)c3)c2cc1OC`, for which the Potency is 12 µM (active).
